Measurements published in PubChem BioAssay (Tox21).
Results filed as inconclusive are left out. Calls of active or inactive are those of the source. Unless noted, calls come from the whole dose curve; as a rule, active = well fitted curve in the direction sought with a large enough effect in the repeat runs; inconclusive = weak or mixed curves; inactive = no such curve, though single readings can be large; an effect the other way counts as inactive or inconclusive.

Columns and labels:
[1] = qHTS assay to identify small molecule antagonists of the estrogen related receptor (ERR) signaling pathway - cell viability counter screen (AID 1224818);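 note: series mostly up to about 46 µM; viability measured after 17.5 h of compound exposure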
How it was run: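 In the same ERR cell assay, compound-treated wells (17.5 h, 37 C) were multiplexed with a fluorogenic viability reagent, CellTiter-Fluor, read after 30 min to flag cytotoxic substances.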

[2] = qHTS assay to identify small molecule antagonists of the estrogen related receptor (ERR) signaling pathway (AID 1224819;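 note: luminescence from an ERR-driven luciferase reporter measured with One-Glo reagent; series mostly up to about 46 µM; nearly all actives have a fitted effect of over 50% in size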)
How it was run: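 qHTS in ERR cells, 2,000/well, 1536 format. Cpd (DMSO) added after 6 h settle, 18 h 37 C. One-Glo luminescence, 30 min RT.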

[3] = qHTS assay to identify small molecule agonists of the estrogen related receptor (ERR) signaling pathway (AID 1224820)
How it was run: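 Cells: ERR line from NTP, 2,000/well. Pre-incubation 6 h, 37 C/5% CO2. Compound (DMSO) pin transfer, 18 h 37 C. One-Glo, 30 min RT, luminescence.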

[4] = system: estrogen-related receptor alpha (ERRalpha) with PGC-1alpha coactivator, human; assay: qHTS assay to identify small molecule antagonists of the estrogen related receptor signaling pathway with the pleiotropic PPARgamma coactivator (PGC) (AID 1224821; calls by dose curve;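 note: series mostly up to about 46 µM; lower luminescence signal means antagonism of PGC/ERR signalling; nearly all actives have a fitted effect of over 50% in size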)
How it was run: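 Luminescent read-out (One-Glo, 30 min at room temperature) following 18 h treatment of PGC/ERR cells at 37 C with compounds delivered in DMSO. Cells had settled 6 h at 37 C/5% CO2 before dosing.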

[5] = qHTS assay to identify small molecule antagonists of the estrogen related receptor signaling pathway with the pleiotropic PPARgamma coactivator (PGC) cell viability counter screen (AID 1224822; note: series mostly up to about 46 µM)
How it was run: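 Compounds in DMSO, with positive and negative controls, were applied to PGC/ERR cells (2,000/well) and left 17.5 h at 37 C before CellTiter-Fluor detection.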

[6] = qHTS assay to identify small molecule agonists of the estrogen related receptor signaling pathway with the pleiotropic PPARgamma coactivator (PGC) (AID 1224823)
How it was run: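 Steps: plate PGC/ERR cells at 2,000 cells/well; incubate 6 h, 37 C/5% CO2; pin-transfer compounds (DMSO); incubate 18 h, 37 C; add One-Glo; 30 min RT; read luminescence.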

Measured: Potency

C[N+](C)(C)CCOC(=O)CBr
inactive: [1] | [2] | [3] | [4] | [5] | [6]
